Assay [1] deals with IRAK4. Particulars: n = 1.
Assay [2] concerns ITK. To be noted: n = 1.
Assay [3] concerns JAK1(JH1domain-catalytic). To be noted: n = 1.
In assay [4] the test system is JAK1(JH2domain-pseudokinase). To be noted: concentration: 1 μM, replicates: in singlicate; n = 1.
The test system of assay [5] is JAK2(JH1domain-catalytic). To be noted: n = 1.
Assay [6] relates to JAK3(JH1domain-catalytic). Particulars: concentration: 1 μM, replicates: in singlicate; n = 1.
The test system of assay [7] is T1, JNK1.
T1 construct: gene MAPK8
To be noted: n = 1.

Assay [8] concerns T2, JNK2.
T2 construct: gene MAPK9
Particulars: n = 1.

In assay [9] the test system is T3, JNK3.
T3 construct: gene MAPK10
To be noted: n = 1.

Assay [10] relates to KIT-autoinhibited. Particulars: n = 1.
Where [11] appears, read: concentration: 1 μM, replicates: in singlicate.
[12] abbreviates: concentration: 1 μM,replicates: in singlicate, 1 µM.

18 molecules from paper PMC5540273 (PLoS ONE, 2017) can be followed below.

Values joined by “and” are separate entries in the source; they are usually repeats but may differ in a detail not shown here. Equal entries are not always repeated. Where two headings read alike, the source gives them in different places.
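Also: KINOMEscan kinase panel screen.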

Regarding `CN1C(=O)C(Nc2ccc(Cl)c(C(=O)O)c2)=C(c2ccc(Cl)cc2)C1=O` [SB-404290], the “%Inh” value in assay [1] (setting [11]) is recorded as 0%; in [2] (setting [11]), 4%; in [3] (setting [11]) it was 0%; in assay [4] it was 17%; in assay [5] (setting [11]) it was 8%; in [6] it was 0%. The “%Inh” value in [7] (setting [11]) was 26%; in assay [8] (setting [11]) it was 2%; in assay [9] (setting [11]), 7%; in assay [10] (setting [11]), 0%.

Turning to `CS(=O)(=O)c1ccc(-c2c(-c3ncn[nH]3)sc(N3CCOCC3)c2C#N)cc1`, the “%Inh” value in [1] (setting [11]) is listed as 0%; in [2] (setting [11]) it was 6%; in [3] (setting [11]), 0%; in [4], 56%; in assay [5] (setting [11]), 0%; in [6] it was 2%. Besides, the “%Inh” value in assay [7] (setting [11]) is listed as 25%; in assay [8] (setting [11]), 0%; in assay [9] (setting [11]), 0%; in assay [10] (setting [11]) it was 49%.

Regarding `Cl.c1ccc(-c2n[nH]cc2-c2ccnc(-c3ccc(CN4CCOCC4)cc3)c2)nc1` [GW776245], the “%Inh” value in [1] (setting [11]) is 0%; in assay [2] (setting [11]), 0%; in assay [3] (setting [11]) it was 0%; in assay [4] it was 2%; in assay [5] (setting [11]), 0%; in [6] it was 0%. Besides, the “%Inh” value in assay [7] (setting [11]) was found to be 31%; in [8] (setting [11]), 17%; in assay [9] (setting [11]), 20%; in [10] (setting [11]), 0%.

Consider `CC(C)(C)c1ccc(C(=O)Nc2cn3cc(Cl)ccc3n2)cc1`, for which the “%Inh” value is 0% in assay [1] (setting [11]); 0% in assay [2] (setting [11]); 0% in assay [3] (setting [11]); 7% in assay [4]; 1% in [5] (setting [11]); 0% in assay [6]. Besides, the “%Inh” value in assay [7] (setting [11]) amounted to 0%; in [8] (setting [11]) it was 0%; in assay [9] (setting [11]) it was 0%; in assay [10] (setting [11]), 42%.

In the case of `O=c1cc(N2CCOCC2)nc2n(Cc3cccc(Cl)c3Cl)ccn12` [GSK2286295], the “%Inh” value in assay [1] (setting [11]) is on record as 0%; in assay [2] (setting [11]) it was 4%; in [3] (setting [11]), 17%; in assay [4], 0%; in assay [5] (setting [11]), 0%; in assay [6], 0%. Also, the “%Inh” value came to 1% in assay [7] (setting [11]), 30% in assay [8] (setting [11]), 15% in assay [9] (setting [11]) and 0% in assay [10] (setting [11]).

Consider `C[C@@H]1CCCCN1c1cc(-c2ccc3c(N)n[nH]c3c2)nc(N)n1` [GSK2258759], for which the “%Inh” value in assay [1] (setting [11]) is given as 0%; in assay [2] (setting [11]), 0%; in assay [3] (setting [11]), 8%; in [4], 0%; in assay [5] (setting [11]) it was 0%; in [6], 0%. Also, the “%Inh” value in assay [7] (setting [11]) is reported as 0%; in assay [8] (setting [11]) it was 10%; in assay [9] (setting [11]) it was 0%; in assay [10] (setting [11]) it was 0%.

`CS(=O)(=O)c1ccc(-c2nc3n(c2-c2ccncc2)CCC3)cc1` [SKF-105942]: the “%Inh” value is 23% in assay [1] (setting [11]); 7% in [2] (setting [11]); 6% in [3] (setting [11]); 0% in assay [4]; 0% in assay [5] (setting [11]); 0% in assay [6]. The “%Inh” value in [7] (setting [11]) is on record as 41%; in [8] (setting [11]) it was 16%; in [9] (setting [11]), 0%; in [10] (setting [11]) it was 7%.

For the molecule `Cl.NC(=O)c1cccc(Nc2nccc(Nc3ccc(Oc4cccc(Cl)c4)c(Cl)c3)n2)c1` [GW659008], the “%Inh” value stood at 0% in assay [1] (setting [11]); 0% in [2] (setting [11]); 15% in assay [3] (setting [11]); 0% in assay [4]; 84% in assay [5] (setting [11]); 0% in assay [6]. The “%Inh” value came out at 22% in assay [7] (setting [11]), 20% in assay [8] (setting [11]), 10% in assay [9] (setting [11]) and 0% in assay [10] (setting [11]).

In the case of `Cn1cncc1-c1ccc2ncnc(Nc3ccc(OCc4ccccc4)cc3)c2c1` [GW320571], the “%Inh” value in [1] (setting [11]) is 2%; in assay [2] (setting [11]), 14%; in [3] (setting [11]), 18%; in assay [4] it was 22%; in assay [5] (setting [11]), 0%; in assay [6], 0%. Further, the “%Inh” value in assay [7] (setting [11]) amounted to 18%; in [8] (setting [11]), 6%; in assay [9] (setting [11]) it was 4%; in assay [10] (setting [11]), 0%.

Regarding `CSc1nn2c(=O)cc(N3CCOCC3)nc2n1Cc1cccc(C(F)(F)F)c1C` [GSK2363608], the “%Inh” value in [1] (setting [12]) is 12% and 18%; in [2] (setting [12]) it was 2% and 12%; in [3] (setting [12]), 13% and 30%; in assay [4], 0%; in [5] (setting [12]), 100% and 0%; in assay [6], 0%. The “%Inh” value in assay [7] (setting [12]) was 2% and 16%; in [8] (setting [12]), 15% and 5%; in [9] (setting [12]) it was 7% and 3%; in [10] (setting [12]), 2% and 0%.

For `O=C1NC(=O)C(N2CCc3ccccc32)=C1c1ccccc1Cl` [SB-373598], the “%Inh” value in assay [1] (setting [11]) came out at 7%; in [2] (setting [11]), 10%; in assay [3] (setting [11]) it was 3%; in assay [4], 0%; in assay [5] (setting [11]) it was 0%; in assay [6], 40%. Further, the “%Inh” value in assay [7] (setting [11]) is recorded as 7%; in assay [8] (setting [11]), 6%; in [9] (setting [11]), 5%; in assay [10] (setting [11]), 0%.

Consider `NC(=O)c1nnc2ccccc2c1N`, for which the “%Inh” value in assay [1] (setting [11]) is 33%; in assay [2] (setting [11]), 64%; in assay [3] (setting [11]) it was 4%; in [4], 37%; in assay [5] (setting [11]), 58%; in [6] it was 65%. In addition, the “%Inh” value is given as 27% in assay [7] (setting [11]), 17% in assay [8] (setting [11]), 13% in [9] (setting [11]) and 19% in assay [10] (setting [11]).

`O=C(Nc1ccccc1)Nc1cccc(Oc2ccc3nccn3n2)c1`: the “%Inh” value in [1] (setting [11]) was found to be 0%; in assay [2] (setting [11]), 2%; in [3] (setting [11]), 16%; in [4] it was 5%; in assay [5] (setting [11]), 7%; in [6] it was 0%. Also, the “%Inh” value in assay [7] (setting [11]) worked out at 0%; in assay [8] (setting [11]) it was 0%; in [9] (setting [11]), 0%; in [10] (setting [11]), 39%.

For the molecule `COc1ccc(Nc2nccc(NCCNC(=O)Nc3ccccc3F)n2)cc1` [GSK1379901], the “%Inh” value in [1] (setting [11]) was determined as 20%; in [2] (setting [11]), 9%; in assay [3] (setting [11]), 15%; in assay [4], 0%; in [5] (setting [11]), 25%; in [6] it was 0%. In addition, the “%Inh” value stood at 56% in assay [7] (setting [11]), 15% in assay [8] (setting [11]), 11% in [9] (setting [11]) and 0% in [10] (setting [11]).

Take `Cc1c(O)cccc1Nc1ccnc2ccc(C(F)(F)F)cc12.Cl` [GW466413]: the “%Inh” value in assay [1] (setting [11]) worked out at 0%; in [2] (setting [11]), 0%; in [3] (setting [11]), 0%; in assay [4], 0%; in assay [5] (setting [11]), 6%; in assay [6], 0%. Further, the “%Inh” value turned out to be 21% in assay [7] (setting [11]), 4% in assay [8] (setting [11]), 0% in [9] (setting [11]) and 0% in [10] (setting [11]).

`Cc1c(Cn2ccn3c(=O)cc(N4CCOCC4)nc23)cccc1C(F)(F)F` [GSK2289044]: the “%Inh” value in [1] (setting [11]) is recorded as 0%; in assay [2] (setting [11]) it was 5%; in [3] (setting [11]), 83%; in assay [4], 0%; in assay [5] (setting [11]) it was 0%; in assay [6] it was 0%. Further, the “%Inh” value in assay [7] (setting [11]) worked out at 3%; in assay [8] (setting [11]), 6%; in assay [9] (setting [11]), 3%; in [10] (setting [11]), 0%.

Regarding `CN(C)CCN(C)C(=O)c1cc(-c2ccncc2)c(-c2ccc(Cl)c(O)c2)o1.Cl.Cl` [SB-710397], the “%Inh” value is 43% in assay [1] (setting [11]); 13% in [2] (setting [11]); 18% in assay [3] (setting [11]); 0% in assay [4]; 49% in assay [5] (setting [11]); 0% in assay [6]. Besides, the “%Inh” value in assay [7] (setting [11]) is reported as 27%; in assay [8] (setting [11]) it was 29%; in [9] (setting [11]), 35%; in assay [10] (setting [11]), 0%.

For `Fc1cc(Cl)ccc1Nc1ccnc2cc(-c3ccc(CN4CCCCC4)o3)ccc12` [GW560116], the “%Inh” value in assay [1] (setting [11]) is reported as 0%; in assay [2] (setting [11]) it was 2%; in assay [3] (setting [11]) it was 11%; in assay [4] it was 0%; in assay [5] (setting [11]), 24%; in assay [6] it was 0%. Further, the “%Inh” value in [7] (setting [11]) is 0%; in assay [8] (setting [11]), 1%; in assay [9] (setting [11]), 0%; in [10] (setting [11]) it was 0%.
